Compounds without any hit were thinned out: in the full panel of roughly 83,000, 20% have a hit.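 Method: cells in 96-well plates; compound added at one concentration; 48 h incubation; percent growth measured; values under 10 scored active.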 Activity calls are given as the source filed them.
Key:
Assay in all cases: NCI-60 one-dose screen, 48 h (100 = growth as untreated, 0 = no growth, -100 = all killed)
Conditions in all cases: 10 µM unless noted
SR leukemia = test system: SR leukemia
RPMI-8226 leukemia = test system: RPMI-8226 leukemia
OVCAR-8 ovarian = test system: OVCAR-8 ovarian
OVCAR-5 ovarian = test system: OVCAR-5 ovarian
OVCAR-4 ovarian = test system: OVCAR-4 ovarian
SK-OV-3 ovarian = test system: SK-OV-3 ovarian
IGROV1 ovarian = test system: IGROV1 ovarian
OVCAR-3 ovarian = test system: OVCAR-3 ovarian
HS 578T breast = test system: HS 578T breast
NCI/ADR-RES ovarian = test system: NCI/ADR-RES ovarian
T-47D breast = test system: T-47D breast
BT-549 breast = test system: BT-549 breast
MDA-MB-435 melanoma = test system: MDA-MB-435 melanoma
MCF7 breast = test system: MCF7 breast
HCT-116 colon = test system: HCT-116 colon
HCC-2998 colon = test system: HCC-2998 colon
KM12 colon = test system: KM12 colon
SW-620 colon = test system: SW-620 colon

Measured: growth

Cc1ccc(NS(=O)(=O)c2ccc(-c3cnc(C4CC4)o3)cc2)cc1C(F)(F)F
inactive: SR leukemia 28.6% | RPMI-8226 leukemia 55.2% | OVCAR-8 ovarian 78.5% | OVCAR-5 ovarian 93.2% | OVCAR-4 ovarian 69.4% | SK-OV-3 ovarian 86.8% | IGROV1 ovarian 51.8% | OVCAR-3 ovarian 24.5% | HS 578T breast 69% | NCI/ADR-RES ovarian 43.3% | T-47D breast 55.1% | BT-549 breast 63.8% | MCF7 breast 26.6% | HCT-116 colon 41.1% | HCC-2998 colon 84.1% | KM12 colon 38.6%
active: MDA-MB-435 melanoma -4.02%

C=C1C(=O)O[C@H]2[C@H]1CC/C(COC(=O)NCc1c[nH]c3ccc(Br)cc13)=C\CC[C@@]1(C)O[C@@H]21
active: SR leukemia 7.54% | RPMI-8226 leukemia -29.2% | OVCAR-8 ovarian -41.7% | OVCAR-5 ovarian -20.7% | OVCAR-4 ovarian 4.97% | IGROV1 ovarian -46.8% | OVCAR-3 ovarian -87.5% | T-47D breast -68% | BT-549 breast -52.3% | SW-620 colon -71.3% | HCT-116 colon -83.1%
inactive: SK-OV-3 ovarian 86.9% | HS 578T breast 34.3% | NCI/ADR-RES ovarian 43.5% | MCF7 breast 16.6% | HCC-2998 colon 53.3% | KM12 colon 19.5%

CC(C)(C)c1cc(/C=N/NC(=O)c2ccccc2NC(=O)c2cccs2)c(O)c(C(C)(C)C)c1
inactive: RPMI-8226 leukemia 32.5% | OVCAR-8 ovarian 10.1% | OVCAR-5 ovarian 67.7% | SK-OV-3 ovarian 31.8% | IGROV1 ovarian 36.3% | HS 578T breast 71.5% | NCI/ADR-RES ovarian 18.8% | T-47D breast 29.4% | BT-549 breast 57.4% | MDA-MB-435 melanoma 51.8% | MCF7 breast 18.1% | HCC-2998 colon 30.9% | KM12 colon 25.6%
active: SR leukemia -27.2% | OVCAR-4 ovarian -34.6% | OVCAR-3 ovarian 6.92% | HCT-116 colon 9.85%

O=C1Nc2cc(-c3cccc([N+](=O)[O-])c3)ccc2/C1=C/c1ccc[nH]1
inactive: SR leukemia 11.3% | RPMI-8226 leukemia 81.3% | OVCAR-8 ovarian 101% | OVCAR-5 ovarian 48.8% | OVCAR-4 ovarian 45.4% | SK-OV-3 ovarian 59.6% | IGROV1 ovarian 54.5% | OVCAR-3 ovarian 70.6% | HS 578T breast 102% | NCI/ADR-RES ovarian 99.2% | BT-549 breast 23% | MDA-MB-435 melanoma 97.7% | MCF7 breast 16% | HCT-116 colon 97.9% | HCC-2998 colon 61% | KM12 colon 46.7%
active: T-47D breast -10.6%

O=C(C1CCC1)N1N=C(c2ccc(-n3ccc(C(F)(F)F)n3)cc2)CC1c1ccc[nH]1 (stereo unspecified)
inactive: SR leukemia 81.9% | RPMI-8226 leukemia 63.2% | OVCAR-8 ovarian 95.4% | OVCAR-5 ovarian 94.8% | OVCAR-4 ovarian 112% | SK-OV-3 ovarian 133% | IGROV1 ovarian 99.6% | OVCAR-3 ovarian 107% | HS 578T breast 101% | NCI/ADR-RES ovarian 95.5% | T-47D breast 78% | BT-549 breast 119% | SW-620 colon 103% | MCF7 breast 91.9% | HCT-116 colon 94.4% | HCC-2998 colon 113% | KM12 colon 89.7%

O=C(Nc1ccc(F)cc1)Nc1ccc(NC(=O)c2cc(Cl)nc3ccccc23)cc1
inactive: SR leukemia 74.1% | RPMI-8226 leukemia 26.5% | OVCAR-8 ovarian 42.9% | OVCAR-5 ovarian 92.9% | OVCAR-4 ovarian 51.2% | SK-OV-3 ovarian 59.8% | IGROV1 ovarian 52.6% | OVCAR-3 ovarian 12.2% | NCI/ADR-RES ovarian 99.7% | T-47D breast 42.9% | BT-549 breast 37.2% | MDA-MB-435 melanoma 73.8% | MCF7 breast 69% | HCT-116 colon 56.9% | HCC-2998 colon 51% | KM12 colon 58.5%
active: HS 578T breast 9.05%

COc1ccc2[nH]c(=O)c(CN3CCN(c4nccc(-c5ccc(Cl)cc5)n4)CC3)cc2c1
inactive: SR leukemia 70.3% | RPMI-8226 leukemia 73.6% | OVCAR-8 ovarian 66% | OVCAR-5 ovarian 98.5% | OVCAR-4 ovarian 71.4% | SK-OV-3 ovarian 94.9% | IGROV1 ovarian 106% | OVCAR-3 ovarian 100% | HS 578T breast 72.9% | NCI/ADR-RES ovarian 82.4% | T-47D breast 73.6% | BT-549 breast 91.2% | MDA-MB-435 melanoma 97.9% | SW-620 colon 89.5% | MCF7 breast 83.5% | KM12 colon 90.6%

CC(C)(C)c1ccc(NS(=O)(=O)c2ccc3nc(NC(=O)c4cnccn4)[nH]c3c2)cc1
active: SR leukemia 4.26% | OVCAR-3 ovarian -12.3% | HS 578T breast -1.91% | MDA-MB-435 melanoma -41%
inactive: RPMI-8226 leukemia 24.3% | OVCAR-8 ovarian 45.6% | OVCAR-5 ovarian 57% | OVCAR-4 ovarian 37% | SK-OV-3 ovarian 53.5% | IGROV1 ovarian 37.4% | NCI/ADR-RES ovarian 30.6% | T-47D breast 25.6% | BT-549 breast 26.6% | MCF7 breast 18% | HCT-116 colon 25.4% | HCC-2998 colon 70.2% | KM12 colon 16.6%

CCCCCCCCCCCCCCCC[N+]1(C)CCN(SN2CC[N+](C)(CCCCCCCCCCCCCCCC)CC2)CC1
active: IGROV1 ovarian -18.9%
inactive: SR leukemia 26.8% | RPMI-8226 leukemia 26.3% | OVCAR-8 ovarian 67.2% | OVCAR-5 ovarian 50% | OVCAR-4 ovarian 74.6% | SK-OV-3 ovarian 124% | OVCAR-3 ovarian 59.7% | HS 578T breast 88.2% | NCI/ADR-RES ovarian 96.3% | T-47D breast 102% | BT-549 breast 87.7% | MDA-MB-435 melanoma 95.7% | SW-620 colon 57.7% | MCF7 breast 76.9% | KM12 colon 78.2%

O=C(Nc1cccc(C(=O)N2CCc3ccc(Cl)cc32)c1)c1ccco1
active: MDA-MB-435 melanoma -2.72%
inactive: SR leukemia 20.4% | RPMI-8226 leukemia 34.6% | OVCAR-8 ovarian 51.5% | OVCAR-5 ovarian 70.7% | OVCAR-4 ovarian 70.5% | SK-OV-3 ovarian 82.6% | IGROV1 ovarian 31.1% | OVCAR-3 ovarian 18.2% | HS 578T breast 28.9% | NCI/ADR-RES ovarian 24.2% | T-47D breast 33.6% | BT-549 breast 37.2% | MCF7 breast 21.6% | HCT-116 colon 18.9% | HCC-2998 colon 68% | KM12 colon 33.6%

O=C(c1nnc(Nc2ccccc2Br)o1)c1c[nH]c2ccccc12
inactive: SR leukemia 103% | RPMI-8226 leukemia 93.6% | OVCAR-8 ovarian 94.9% | OVCAR-5 ovarian 99.6% | OVCAR-4 ovarian 106% | SK-OV-3 ovarian 83% | IGROV1 ovarian 72.6% | OVCAR-3 ovarian 97.2% | HS 578T breast 104% | NCI/ADR-RES ovarian 102% | T-47D breast 79.6% | BT-549 breast 103% | MDA-MB-435 melanoma 101% | MCF7 breast 77.2% | HCT-116 colon 88.4% | HCC-2998 colon 88.6% | KM12 colon 81.7%

Cc1ccc(S(=O)(=O)NNC(=O)/C(=C\c2ccc(Cl)cc2)c2nc3ccccc3s2)cc1
inactive: SR leukemia 72.8% | RPMI-8226 leukemia 87% | OVCAR-8 ovarian 88.1% | OVCAR-5 ovarian 110% | OVCAR-4 ovarian 94.2% | SK-OV-3 ovarian 105% | IGROV1 ovarian 91.4% | OVCAR-3 ovarian 96% | HS 578T breast 98.1% | NCI/ADR-RES ovarian 97.8% | T-47D breast 95% | BT-549 breast 106% | MDA-MB-435 melanoma 96.9% | SW-620 colon 93.6% | MCF7 breast 78.7% | KM12 colon 96.6%

COc1cccc(-c2nc3occn3c2-c2ccnc(NCCNS(=O)(=O)c3cccc4ccccc34)n2)c1
inactive: SR leukemia 110% | RPMI-8226 leukemia 102% | OVCAR-8 ovarian 97.4% | OVCAR-5 ovarian 123% | OVCAR-4 ovarian 102% | SK-OV-3 ovarian 83.5% | IGROV1 ovarian 89% | OVCAR-3 ovarian 103% | HS 578T breast 105% | NCI/ADR-RES ovarian 98.8% | T-47D breast 87.3% | BT-549 breast 105% | MDA-MB-435 melanoma 102% | MCF7 breast 95.5% | HCT-116 colon 99.9% | HCC-2998 colon 132% | KM12 colon 93.8%

CNCCn1c(=O)c2cc(OC)c(OC)cc2c2ccc3cc4c(cc3c21)OCO4
active: SR leukemia -22.4% | RPMI-8226 leukemia -27.6% | OVCAR-5 ovarian 4.57% | OVCAR-4 ovarian -10.9% | SK-OV-3 ovarian -0.269% | IGROV1 ovarian 0.994% | OVCAR-3 ovarian -6.33% | HS 578T breast 4.39% | NCI/ADR-RES ovarian 4.99% | T-47D breast 6.22% | BT-549 breast -19.8% | MDA-MB-435 melanoma -61% | SW-620 colon -47.4% | MCF7 breast 7.12% | HCC-2998 colon -51.6% | KM12 colon 3.17%
inactive: OVCAR-8 ovarian 10.2%

C=C(C)[C@@H]1CC[C@]2(C(=O)N[C@@H](Cc3ccccc3)C(=O)OC)CC[C@]3(C)[C@H](CC[C@@H]4[C@@]5(C)CCC(=O)C(C)(C)[C@@H]5CC[C@]43C)[C@@H]12
inactive: SR leukemia 85.3% | RPMI-8226 leukemia 85.2% | OVCAR-8 ovarian 100% | OVCAR-5 ovarian 97.9% | OVCAR-4 ovarian 73.5% | SK-OV-3 ovarian 98.8% | IGROV1 ovarian 88.7% | OVCAR-3 ovarian 72.7% | HS 578T breast 96.4% | NCI/ADR-RES ovarian 99.1% | T-47D breast 64.8% | BT-549 breast 105% | MDA-MB-435 melanoma 90.6% | MCF7 breast 84.6% | HCT-116 colon 68.4% | HCC-2998 colon 98.2% | KM12 colon 75.2%

COc1cc2oc(-c3cccc(C(=O)Nc4ccc(Cl)cc4)c3)cc(=O)c2c(O)c1OC
inactive: SR leukemia 65.1% | RPMI-8226 leukemia 70% | OVCAR-8 ovarian 16.3% | OVCAR-5 ovarian 79.1% | SK-OV-3 ovarian 58.3% | IGROV1 ovarian 54% | OVCAR-3 ovarian 30.4% | NCI/ADR-RES ovarian 37.3% | T-47D breast 47.2% | BT-549 breast 60.1% | MDA-MB-435 melanoma 61% | MCF7 breast 80.9% | HCT-116 colon 39.9% | HCC-2998 colon 96.5% | KM12 colon 62%
active: OVCAR-4 ovarian -30.4% | HS 578T breast 6.66%

O=C1Nc2cc(-c3ccc(NS(=O)(=O)c4ccccc4)cc3)ccc2/C1=C/c1ccc[nH]1
inactive: RPMI-8226 leukemia 77.8% | OVCAR-8 ovarian 97.1% | OVCAR-5 ovarian 52% | OVCAR-4 ovarian 68.7% | SK-OV-3 ovarian 79.1% | IGROV1 ovarian 93.1% | OVCAR-3 ovarian 108% | HS 578T breast 97.7% | NCI/ADR-RES ovarian 92.6% | T-47D breast 18.5% | BT-549 breast 24.6% | MDA-MB-435 melanoma 88.2% | HCT-116 colon 82% | HCC-2998 colon 91.6% | KM12 colon 46.7%
active: SR leukemia 6.67% | MCF7 breast 6.53%

— PubChem BioAssay (NCI)
